Screening results deposited in PubChem BioAssay by National Center for Advancing Translational Sciences (NCATS).
Rab9 promoter act = qHTS Assay for Rab9 Promoter Activators | Huh7 Rab9 promoter-luciferase reporter, luminescence, 24 h | Potency, µM (highest dose often 9.22 µM), for inactives: at the top dose activation, negative = inhibition, hits mostly activators | hit rate 2.8% among 320,000 | AID 485297, 2010; further: % of control where 0% means no effect; nearly all actives have a fitted effect of over 60% in size
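Measured in stably transfected Huh7 cells bearing a Rab9 promoter–luciferase construct: 24 h compound treatment at 37 °C, followed by luminescence detection.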
FLuc counter = qHTS profiling assay for firefly luciferase inhibitor/activator using purifed enzyme and Km concentrations of substrates (counterscreen for miR-21 project); purified FLuc, Km substrates, luminescence inhibition; Potency, µM (highest dose often 57.5 µM), inactives show top-dose activity change, negative = inhibition, hits mostly inhibitors; hit rate 6.9% among 360,000; AID 588342, 2011;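 further: plate controls were vehicle for no effect and reference inhibitor for full effect; nearly all actives have a fitted effect of over 55% in size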
Target sequence (P08659 whole entry, looked up): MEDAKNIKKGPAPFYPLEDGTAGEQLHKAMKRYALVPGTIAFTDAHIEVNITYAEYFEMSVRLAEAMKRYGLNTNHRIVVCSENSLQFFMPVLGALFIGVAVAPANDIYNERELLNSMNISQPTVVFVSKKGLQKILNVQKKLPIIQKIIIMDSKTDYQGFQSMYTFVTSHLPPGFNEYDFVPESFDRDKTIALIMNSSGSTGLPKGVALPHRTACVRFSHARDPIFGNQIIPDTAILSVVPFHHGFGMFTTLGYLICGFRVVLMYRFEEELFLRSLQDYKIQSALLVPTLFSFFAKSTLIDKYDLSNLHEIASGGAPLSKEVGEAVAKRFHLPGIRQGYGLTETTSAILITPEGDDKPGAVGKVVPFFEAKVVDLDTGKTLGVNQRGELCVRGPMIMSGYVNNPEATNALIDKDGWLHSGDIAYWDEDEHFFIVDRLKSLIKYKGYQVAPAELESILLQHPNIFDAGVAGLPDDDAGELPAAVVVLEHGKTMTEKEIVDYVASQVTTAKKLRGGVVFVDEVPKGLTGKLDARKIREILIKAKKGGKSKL
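Purified P. pyralis luciferase, 10 nM final, with Km-level 10 uM D-luciferin and 10 uM ATP in 50 mM Tris acetate pH 7.5, 10 mM Mg acetate, 0.01% Tween-20, 0.05% BSA; 6-point qHTS titration about 60 µM downward; luminescence read.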
ELG1 repair inh = qHTS screen for small molecules that inhibit ELG1-dependent DNA repair in human embryonic kidney (HEK293T) cells expressing luciferase-tagged ELG1 | HEK293T ELG1-luciferase reporter, luminescence, 16 h; DNA damage induced by 5-fluorouridine | Potency, µM (top dose mostly 46.1 µM), for inactives: at the highest dose activity change, negative = inhibition, hits mostly inhibitors | hit rate 2.3% among 330,000 | AID 504467, 2011; further: on the % scale 0 is the no-effect control and ±100 the full control effect; nearly all actives have a fitted effect of over 55% in size
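DMSO vehicle served as the neutral condition. Each well held 2,000 cells given 5-fluorouridine plus compound; after 16 hr at 37 °C/5% CO2, ONE-Glo was added and luciferase measured 30 min later.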
ELG1 genotoxic = qHTS screen for small molecules that induce genotoxicity in human embryonic kidney (HEK293T) cells expressing luciferase-tagged ELG1; HEK293T ELG1-luciferase reporter, luminescence, 16 h; Potency, µM (top dose mostly 46 µM), without a hit: at the highest dose activity change, positive = activation, usual class: activators; hit rate 1.3% among 330,000; AID 504466, 2011; further: % of control where 0% means no effect; nearly all actives have a fitted effect of over 60% in size
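DMSO vehicle served as control against compound-treated ELG1-luciferase HEK293T cells; exposure lasted 16 hr at 37 °C and 5% CO2, followed by ONE-Glo luminescence detection after 30 min.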
SMN2 splice up = qHTS Assay for Enhancers of SMN2 Splice Variant Expression; Potency, µM (highest dose often 46.1 µM), inactives show top-dose activity change, positive = activation, most hits filed as activators; AID 1458, 2008; hit rate 2.8% among 210,000; HEK293 SMN2-luciferase splicing reporter, luminescence, 30-36 h; further: % of control where 0% means no effect; nearly all actives have a fitted effect of over 55% in size
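qHTS luciferase splicing reporter: luminescence rises when SMN2 exon 7 is included in transfected HEK293 cells. Compound exposure lasted 30-36 h at 37C, with 4.5 mM final sodium butyrate as control, followed by a ONE-Glo read.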
NPC1 promoter act = qHTS Assay for NPC1 Promoter Activators; AID 485313, 2010; Huh7 NPC1 promoter luciferase reporter, 24 h; hit rate 2.4% among 320,000; Potency, µM (series often up to 9.22 µM), without a hit: at the top dose activation, hits mostly activators; further: % of control where 0% means no effect; nearly all actives have a fitted effect of over 60% in size
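Stable NPC1-promoter luciferase Huh7 line; cpd (DMSO) 24 h, 37 °C, 5% CO2; Amplite luciferase reagent 10 min RT; luminescence readout. qHTS format.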
The depositor's hits bear a star; [ ] = remark or other dose. Most compounds without a hit are left out; they make up all but 9.2% or so of the library. The call rests on the fitted dose curve; in most records, active means well fitted curve in the direction sought with a large enough effect; inconclusive means small, poorly fitted or top-dose-only effect, or another doubt; inactive means no such curve, though single readings can be large; an effect the other way counts as inactive or inconclusive. Potency means the concentration at half of the fitted maximal effect.

`O=C(Nc1cccc(C(F)(F)F)c1)c1ccc2snnc2c1` gave FLuc counter -1.6% and SMN2 splice up 0.6%.
`O=C(NCc1ccccc1)C(=O)Nc1nc(C23CC4CC(CC(C4)C2)C3)cs1` gave Rab9 promoter act -4.8%, FLuc counter -5.5%, ELG1 repair inh inconclusive, ELG1 genotoxic -4.3%, SMN2 splice up -14.5% and NPC1 promoter act -1.1%.
`Cc1csc(NC(=S)NC(=O)c2ccccc2)n1` gave Rab9 promoter act inconclusive, FLuc counter 13.5µM*, ELG1 repair inh inconclusive, ELG1 genotoxic 20.6µM* and NPC1 promoter act inconclusive.
For Cc1cc(NC(=O)CC2CCCC2)n(-c2nc3ccccc3[nH]2)n1 the results were Rab9 promoter act -1.6%, FLuc counter 0.6%, ELG1 repair inh 23.1µM*, ELG1 genotoxic -11.5%, SMN2 splice up -34.7% and NPC1 promoter act 23.3%.
`COc1ccc(OCC(=O)N2CCN(C(=O)c3ccc(OC)c(OC)c3)CC2)cc1` gave FLuc counter inconclusive and SMN2 splice up -2.7%.
`O=C(Nc1ccc2nc3n(c(=O)c2c1)CCCCC3)c1cccc(C(F)(F)F)c1` gave FLuc counter -15.1% and SMN2 splice up 2.4%.
For COc1ccc(-c2nnc(SCc3ccccc3F)o2)cc1OC the results were Rab9 promoter act inconclusive, FLuc counter 23.9µM*, ELG1 repair inh inconclusive, ELG1 genotoxic 22.7%, SMN2 splice up 18.2% and NPC1 promoter act 29.1%.
`O=c1cc(-c2ccc(O)cc2)oc2ccc(O)cc12` gave Rab9 promoter act 3.55µM*, FLuc counter 12µM*, ELG1 repair inh inconclusive, ELG1 genotoxic 10.2%, SMN2 splice up inconclusive and NPC1 promoter act inconclusive.
`COc1ccc(NC(=O)Nc2ccc3c(c2)CCC3)c(OC)c1` gave Rab9 promoter act 10.3%, FLuc counter -3.5%, ELG1 repair inh 23.7%, ELG1 genotoxic 11.5%, SMN2 splice up -6.8% and NPC1 promoter act 4.3%.
Screening O=C(O)c1ccc(CSc2nnc(-c3ccc(Cl)cc3)o2)cc1 returned Rab9 promoter act -1.0%, FLuc counter 16.9µM*, ELG1 repair inh 18.0%, ELG1 genotoxic 8.5% and NPC1 promoter act -3.6%.
O=C(NCc1ccccc1)C(=O)Nc1cccc(C(=O)O)c1 was read as Rab9 promoter act 0.316µM*, FLuc counter 0.675µM*, ELG1 repair inh inconclusive, ELG1 genotoxic -5.0% and NPC1 promoter act 0.0891µM*.
`O=C(O)CCCCCN1C(=O)/C(=C\c2ccc(-c3ccc(Cl)cc3)o2)SC1=S` gave Rab9 promoter act -4.2%, FLuc counter inconclusive, ELG1 repair inh 16.8%, ELG1 genotoxic 3.7% and NPC1 promoter act -2.5%.
Screening C/C(=N/NC(=O)c1cccs1)c1cccs1 returned Rab9 promoter act 2.51µM*, FLuc counter 10.7µM*, ELG1 repair inh inconclusive, ELG1 genotoxic inconclusive and NPC1 promoter act inconclusive.
`COc1cccc(CNC(=O)CSC2=Nc3ccccc3N=C(c3ccc(F)cc3)C2)c1` gave FLuc counter -14.4%.
Screening CC(C)CN=CC1=C(O)c2ccccc2C1=O returned Rab9 promoter act 1µM*, FLuc counter 12µM*, ELG1 repair inh inconclusive, ELG1 genotoxic inconclusive and NPC1 promoter act 1.78µM*.
`CCCCCCCCCCCCCCC[C@H](O)[C@H](N)CO` gave Rab9 promoter act 5.3%[46.1 µM], SMN2 splice up 0.4% and NPC1 promoter act 6.3%[46.1 µM].
CCOc1ccc(N/C(=N/c2nc(C)cc(C)n2)NC(=O)CC)cc1 was read as Rab9 promoter act -6.6%, FLuc counter 0.5%, ELG1 repair inh 18.3µM*, ELG1 genotoxic -7.1% and NPC1 promoter act -0.7%.
NC(=O)c1ccc(NC(=O)Nc2ccc3c(c2)OCO3)cc1 was read as Rab9 promoter act inconclusive, FLuc counter 23.9µM*, ELG1 repair inh inconclusive, ELG1 genotoxic inconclusive and NPC1 promoter act inconclusive.
COc1ccc(/C=C2\N=C(c3ccccc3)N(c3ccc(C(=O)O)cc3)C2=O)cc1OC was read as Rab9 promoter act 12.2%, FLuc counter 5.36µM*, ELG1 repair inh inconclusive, ELG1 genotoxic 14.5% and NPC1 promoter act 12.9%.
`C=CCOc1ccc(/C=C/C(=O)OCC(=O)N(C)CC(=O)Nc2ccc(F)cc2)cc1` gave Rab9 promoter act 0.9%, FLuc counter 2.3%, ELG1 repair inh inconclusive, ELG1 genotoxic 0.6% and NPC1 promoter act -1.9%.
CCCn1c(CN2CCN(C(C)=O)CC2)nc2cc(S(=O)(=O)N(C)C)ccc21 was read as Rab9 promoter act 0.4%, FLuc counter -3.8%, ELG1 repair inh -1.6%, ELG1 genotoxic -3.9% and NPC1 promoter act 1.9%.
CCOc1ccc2nc(N3CCCC(C(=O)NCc4ccccc4OC)C3)sc2c1 (stereo not given) was read as FLuc counter inconclusive and SMN2 splice up 11.3%.
`O=C(COC(=O)c1ccc(O)cc1O)c1ccc2c(c1)OCO2` gave Rab9 promoter act 5.5%, FLuc counter 8.49µM*, ELG1 repair inh 2.1%, ELG1 genotoxic 6.9% and NPC1 promoter act inconclusive.
For COc1ccc(/C=N/NC(=S)Nc2cc(S(=O)(=O)N3CCOCC3)ccc2N2CCOCC2)cc1O the results were Rab9 promoter act -4.0%, FLuc counter inconclusive, ELG1 repair inh 7.31µM*, ELG1 genotoxic -7.8%, SMN2 splice up 15.8% and NPC1 promoter act -0.7%.
For c1ccc2c(C3=NNC(=NC4CC4)SC3)c[nH]c2c1 the results were Rab9 promoter act 0.631µM*, FLuc counter 1.51µM*, ELG1 repair inh inconclusive, ELG1 genotoxic inconclusive, SMN2 splice up 2µM* and NPC1 promoter act inconclusive.
Cc1cccc(/N=C/c2c(O)c3ccccc3oc2=O)n1 was read as Rab9 promoter act 2.3%, FLuc counter 5.36µM*, ELG1 repair inh -8.7%, ELG1 genotoxic 6.8%, SMN2 splice up 37.1% and NPC1 promoter act -1.3%.
For CCOc1ccc(-c2nc(-c3ccccc3)no2)cc1OCC the results were Rab9 promoter act inconclusive, FLuc counter 13.5µM*, ELG1 repair inh inconclusive, ELG1 genotoxic inconclusive, SMN2 splice up -3.2% and NPC1 promoter act inconclusive.
For Cc1ccccc1N=Nc1c(C)[nH]n(C(N)=S)c1=O the results were Rab9 promoter act 1.1%, FLuc counter inconclusive, ELG1 repair inh inconclusive, ELG1 genotoxic 0.2%, SMN2 splice up -2.7% and NPC1 promoter act 10.1%.
